Most compounds without a hit are left out; they make up all but 8.9% or so of the library.
mHtt clearance: compounds clearing mutant huntingtin protein; HeLa Exon1htt(103Q)mCFP, aggregate imaging; zero = plate's median compound well; inhibition, % at 1.5 µM; 47,000 tested, 0.42% active;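 active = inhibition of aggregate fluorescence above about 70%, also judged a hit by eye on the cell image, limit read from the data, passing the limit was not always enough; inconclusive = no rule stated for this call; inactive = not judged a hit on image review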;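 also: cells exposed to compound for three days before fixation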
WNV NS2B-NS3 inh: WNV NS2B-NS3 proteinase inhibition; z-score (concentration not given with the values); WNV NS2B-NS3 protease, fluorogenic substrate Ex360/Em465; hits give low values; AID 577; 65,000 tested, 0.18% active; P06935; in the data active = z-score below about -3
M1 antag: antagonists of rat M1 muscarinic receptor; P08482; B-score at 10 µM; AID 628; CHO-M1 cells, Fluo-4 calcium, ACh EC80 antagonist mode; hits give low values; 64,000 tested, 3.4% active;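 active = calcium fluorescence response, raw or row-and-column corrected B-score, differing from the plate sample mean either way at a set confidence level, mostly lower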
Target sequence (P08482 whole entry, looked up): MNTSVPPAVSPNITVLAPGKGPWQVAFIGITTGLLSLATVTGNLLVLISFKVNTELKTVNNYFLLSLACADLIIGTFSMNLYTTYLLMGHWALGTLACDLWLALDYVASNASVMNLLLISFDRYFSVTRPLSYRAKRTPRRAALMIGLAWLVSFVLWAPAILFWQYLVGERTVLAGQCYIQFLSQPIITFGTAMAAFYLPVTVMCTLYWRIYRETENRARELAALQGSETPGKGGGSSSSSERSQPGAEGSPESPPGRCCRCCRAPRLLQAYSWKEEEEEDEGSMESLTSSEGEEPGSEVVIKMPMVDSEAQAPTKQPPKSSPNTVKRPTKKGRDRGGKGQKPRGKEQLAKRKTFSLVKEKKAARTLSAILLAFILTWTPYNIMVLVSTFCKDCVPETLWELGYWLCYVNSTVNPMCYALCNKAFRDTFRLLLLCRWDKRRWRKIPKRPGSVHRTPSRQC
M1 ag: activates the M1 muscarinic receptor | 64,000 tested, 3% active | CHO-M1 cells, Fluo-4 calcium fluorescence, agonist mode; hits give high values | B-score at 10 µM;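 active = fluorescence rise, raw or as B-score row- and column-corrected plate score, outside the 99.7% band of its plate's samples, either direction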
D1 mod: allosterically modulates the human D1 dopamine receptor; P21728; 58,000 tested, 5.9% active; B-score at 10 µM; HEK293 D1, CRE-luciferase, dopamine EC30 potentiation; actives deviate in either direction;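 active = luminescence count or its row- and column-corrected plate score outside the 99.7% band of the plate's sample wells, on either side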
M1 ag confirm: rat M1 muscarinic agonism, confirmation. CHO-M1 cells, Fluo-4 calcium fluorescence, agonist mode; actives lie on both sides. AID 1488. 1,700 tested, 19% active. shares compounds with M1 ag. fluorescence change (max-min) at 10 µM;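 active = fluorescence change differs from the solvent-only DMSO control mean at a set confidence level in both duplicate runs; inconclusive = differs from solvent-only control mean in just one of two runs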;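 also: an EC20 dose of acetylcholine follows compound addition during the same imaging run; raw fluorescence intensity difference in instrument units with no normalization to controls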
M4 agonist ctr: counter-screen for M1 agonists: activity at rat M4 receptor; shares compounds with M1 ag; CHO M4/Gqi5 cells, Fluo-4 calcium fluorescence, agonist mode; actives lie on both sides; fluorescence change (max-min) at 10 µM; 1,700 tested, 9% active; AID 1741;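 active = fluorescence change differing from the plate's solvent-only control wells at 99.7% confidence in both duplicates, whether higher or lower; inconclusive = differs from solvent controls in only one of two duplicates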
* hit, by the source's call; ? = inconclusive; · = no result given.

SMILES	mHtt clearance	WNV NS2B-NS3 inh	M1 antag	M1 ag	D1 mod	M1 ag confirm	M4 agonist ctr
CCc1ccc(Cn2nnc(C(=O)NCc3ccccc3OC)c2N)cc1	·	1.33	0.141	2.18*	-0.0749	-28.9	-23.3
COc1ccc2c(C)cc(N3CCN(c4ccc(F)cc4)CC3)nc2c1	40.7	·	·	·	·	·	·
CCCCn1c(SCC(=O)Nc2nnc(C)s2)nnc1-c1ccoc1C	42.2	-0.46	-0.396	3.24*	-0.146	?	-37.6
Cc1cccc(C(CC(=O)N2CCCC2)c2ccccc2)c1O (stereo not given)	·	1.48	0.0381	4.14*	·	4.05	-2.5
O=S(=O)(Nc1ccc2nc(-c3ccc(Br)o3)[nH]c2c1)c1ccccc1	-52.2	-1.26	0.774	0.591	0.0126	·	·
Cn1c(=O)c2c(nc(CN3CCN(CCO)CC3)n2Cc2cccc3ccccc23)n(C)c1=O	·	0.95	-0.375	-0.895	1.15	·	·
CC(C)Cn1c2c(c(O)c(C(=O)Nc3ccc(F)cc3)c1=O)CCCC2	60.7	-0.28	-0.0509	2.98*	·	?	-48.8
Cc1c(C(=O)NCCN2CCOCC2)oc2ccc(S(=O)(=O)N3CCCCCC3)cc12	·	-0.57	-1.46	-0.00334	-0.593	·	·
CCn1cc(C(=O)NC2CCCC2)c(=O)c2cc(S(=O)(=O)N3CCOCC3)ccc21	·	-0.25	-0.164	-0.465	2.81	·	·
Cc1nnc(N(Cc2ccco2)C(=O)c2cccc(C#N)c2)s1	-6.5	-0.21	-0.0278	-0.0236	-0.0145	·	·
Cc1ccc(-c2nc(CSCC(=O)N3CCN(c4ccccn4)CC3)c(C)o2)cc1	·	2.24	-2.28*	5.6*	-2.88	?	-51.8
CC1(C(=O)O)CCC(C(=O)Nc2ccc(S(N)(=O)=O)cc2)C1(C)C (stereo not given)	-19.3	0.25	0.939	-1.22	0.298	·	·
CCOC(=O)N1CCC(NCCNC(=O)c2cccs2)CC1	-28.6	0.54	-2.6*	27.6*	0.405	256*	?
N#Cc1nc(COc2ccc(F)cc2)oc1N1CCC(Cc2ccccc2)CC1	-54.7	-0.16	-0.458	9.25*	-0.46	15.5	-48.5
C/C(N)=C(/C#N)C(=O)CSc1nc2cc(Cl)ccc2s1	·	0.5	0.382	5.06*	-0.0174	-8.67	-25.7
O=C(NCC(c1cccnc1)N1CCN(c2ccc(F)cc2)CC1)c1cccc(Cl)c1 (stereo not given)	·	0.31	-1.25	5.84*	-1.97	?	-50.9
CCN(CC)c1ccc(-c2nn3c(-c4cccnc4)nnc3s2)cc1	·	0.44	-6.21*	8.57*	0.111	-11.3	-31.9
Cc1cccc(-c2nc(CSCC(=O)N3CCN(Cc4ccc5c(c4)OCO5)CC3)c(C)o2)c1	·	-0.85	-4*	5.71*	0.527	-0.643	?
O=S(=O)(Nc1nc2ccccc2nc1N1CCN(c2ccccn2)CC1)c1ccc(Cl)cc1	38.3	1.96	-0.322	9.24*	-0.765	46.4	?
Cc1onc(-c2ccccc2Cl)c1C(=O)Nc1cccc(-c2nc3ncccn3c2C)c1	·	2.91	-2.29*	3.25*	-1.46	?	-61.5
CCCN(CCC)S(=O)(=O)c1ccc(C(=O)N2CCC(=O)c3ccccc32)cc1	-21.9	0.01	-2.76*	3.26*	-0.142	-18.4	-64.5
Cc1ccc(NC(=O)CSc2nnc(-c3ccco3)c(-c3ccco3)n2)cc1	2.5	-1.31	-0.0902	0.632	·	·	·
Cc1oc2c(CN3CCOCC3)c(O)ccc2c(=O)c1-c1ccccc1	-66.1	1.14	0.193	0.636	·	·	·
COc1ccc(C2C(C(=O)c3cccs3)=C(O)C(=O)N2c2nncs2)cc1 (stereo not given)	11.4	-0.94	-0.107	92.9*	-1.7	439*	339*
COc1ccc(Cc2nnc(SCC(=O)N3CCc4ccccc4C3)o2)cc1	13.8	-0.41	0.0423	-0.54	-0.261	·	·
SMILES	mHtt clearance	WNV NS2B-NS3 inh	M1 antag	M1 ag	D1 mod	M1 ag confirm	M4 agonist ctr
N#Cc1nc(COc2cccc(Cl)c2)oc1N1CCN(c2ccccc2)CC1	56.5	0.11	-0.657	-0.902	0.416	·	·
CCCCn1nnnc1SCC(=O)Nc1ccc2c(c1)OCO2	-9.7	2.05	-0.247	0.884	-0.131	·	·
COc1ccc2ccccc2c1/C=N/O	·	-2.26	-1.27	5.62*	2.17	?	-70.6*
Oc1ccc(CNc2ccc(F)cc2)c2cccnc12	25.9	2.23	0.0369	21.9*	0.241	-20.1	?
COC(=O)C(C)Sc1nc2c([nH]c3ccccc32)c(=O)n1C (stereo not given)	·	-0.04	-0.633	0.16	1.61	·	·
O=C(O)C1CCC(=O)N1C1CCCC1 (stereo not given)	·	0.46	0.745	5*	-0.544	-29*	?
CCOC(=O)c1oc2cccc(O)c2c1CN(Cc1ccccc1)C(C)=O	-21.0	-0.91	0.73	2.61*	1.98	?	-43.9
COC(=O)CNc1c(-c2ccccn2)nc2ccc(Br)cn12	37.7	0.95	0.501	5.07*	-1.71	26.9	-31.6
CNC(=O)c1ccc(-c2sc3nc(N4CCOCC4)c4c(c3c2N)CC(C)(C)OC4)o1	21.9	·	·	·	·	·	·
COc1cccc(-c2nn3c(-c4cccc(C)c4)nnc3s2)c1	·	0.09	-0.145	23.9*	1.34	?	-32.9
C=CCn1c(NC(=O)c2ccccc2Cl)c(C#N)c2nc3ccccc3nc21	·	-1.32	-0.973	6.85*	-0.47	30.1	2.63
O=C(Nc1ccccc1Cl)N1CCN(c2ccc3nnc(-c4ccc(F)cc4)n3n2)CC1	1.6	-0.18	-0.281	0.456	1.1	·	·
O=C(CS(=O)(=O)c1c[nH]c2ccccc12)Nc1ccc2c(c1)OCCO2	-46.3	·	0.052	3.24*	0.777	-10.7	-40.6
Cc1sc2ncnc(Sc3nnc4sc5ccccc5n34)c2c1C	·	3.01	-0.233	-0.405	0.711	·	·
CCOc1ncccc1C(=O)Nc1cccc(C(=O)Nc2cccc(S(=O)(=O)CCO)c2)c1	-58.8	0.42	-0.578	10.2*	-2.36	-12.7	-19.8
O=c1nc2n(c3cc(Cl)c(S(=O)(=O)N4CCOCC4)cc13)CCCCC2	·	-0.73	1.05	0.203	0.114	·	·
CCN1CCN(Cc2ccc(OC)c(OCc3ccccc3)c2)CC1	·	0.6	1.01	1.18	-0.116	·	·
C=CCOC(=O)C(C#N)c1nc2ccccc2nc1N1CCC(C(=O)OCC)CC1 (stereo not given)	·	1.26	0.194	5.09*	1.53	-2.75	?
CCn1c(COc2cccc(OC)c2)nnc1SCC(=O)Nc1cccc(OC)c1	·	1.34	-0.912	3.03*	-0.485	-21.5	-32.6
CCCCOc1ncnc2c1[nH]c1ccc(F)cc12	·	0.49	-2.85	5.42*	-1.8	-1.67	-35.1

Assay outcomes (PubChem BioAssay)
